Results filed as inconclusive are left out. Calls of active or inactive are those of the source. Rule for the calls, unless noted: active = hit-call score of the fitted dose curve at least 0.9, where 1 is the maximum; inconclusive = response in the unintended direction; inactive = score below 0.9.
Columns and labels:
[1] = Tanguay_ZF_120hpf_SNOU_legacy: (Legacy) Oregon State University Tanguay Lab 120 Hour Post-fertilization zebrafish Assay for Snout Malformation (AID 2283637)
Procedure, shortened: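 Binary brightfield scoring of snout malformation at 120 hpf. Dechorionated 5D wild-type embryos, one per well, static exposure from 6 hpf at 28C, sealed and dark; final DMSO 0.64% (vol/vol), DMSO as baseline; 5uM trimethyltin chloride positive control.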

[2] = Tanguay_ZF_120hpf_JAW_legacy: (Legacy) Oregon State University Tanguay Lab 120 Hour Post-fertilization zebrafish Assay for Jaw Malformation (AID 2283638);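 for AC50: active means more embryos with jaw malformation than DMSO controls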
Procedure, shortened: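 Dechorionated Tropical 5D wild-type zebrafish embryos, one per well, exposed statically from 6 hpf to 120 hpf at 28C in 0.64% DMSO. Jaw malformation was scored by brightfield microscopy as present or absent. It was not scored in dead embryos.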

[3] = Tanguay_ZF_120hpf_OTIC_legacy: (Legacy) Oregon State University Tanguay Lab 120 Hour Post-fertilization zebrafish Assay for Otic Vesicle Malformation (AID 2283639)
Procedure, shortened: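 Binary scoring of otic vesicle defects at 120 hpf in zebrafish (Tropical 5D) held under static exposure at 28C, sealed and shaded, with final DMSO 0.64%. Embryos dying by 24 or 120 hpf excluded; fitted positively against DMSO.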

[4] = Tanguay_ZF_120hpf_PE_legacy: (Legacy) Oregon State University Tanguay Lab 120 Hour Post-fertilization zebrafish Assay for Pericardial Edema (AID 2283640);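 for AC50: potency for increased incidence of pericardial edema versus DMSO baseline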
Procedure, shortened: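 Tropical 5D wild-type zebrafish embryos were statically exposed until 120 hpf at 28C, with 0.64% DMSO final. Pericardial edema was scored by brightfield as present or absent; endpoints were not scored in dead embryos.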

[5] = Tanguay_ZF_120hpf_BRAI_legacy: (Legacy) Oregon State University Tanguay Lab 120 Hour Post-fertilization zebrafish Assay for Brain Malformation (AID 2283641)
Procedure, shortened: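 Tropical 5D wild-type zebrafish embryos exposed statically until 120 hpf at 28C, 0.64% DMSO final, sealed and dark. Brain malformation scored present/absent by brightfield at 120 hpf; dead embryos excluded. Trimethyltin chloride 5uM positive control.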

[6] = Tanguay_ZF_120hpf_SOMI_legacy: (Legacy) Oregon State University Tanguay Lab 120 Hour Post-fertilization zebrafish Assay for Somite Malformation (AID 2283647)
Procedure, shortened: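 Dechorionated Tropical 5D wild-type zebrafish embryos, one per well from 6 hpf, statically exposed at 28C to 120 hpf in 0.64% DMSO; somite malformation scored present/absent by brightfield; trimethyltin 5 uM positive control; dead embryos not scored.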

[7] = Tanguay_ZF_120hpf_PFIN_legacy: (Legacy) Oregon State University Tanguay Lab 120 Hour Post-fertilization zebrafish Assay for Pectoral Fin Malformation (AID 2283648);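 note: each larva judged yes or no for fin defect by brightfield with dead larvae skipped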
Procedure, shortened: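 Binary pectoral fin malformation call at 120 hpf by brightfield microscopy; 5D wild-type zebrafish, chorion removed at 4 hpf, one embryo per well from 6 hpf, static exposure at 28C; DMSO (0.64% final) as baseline.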

[8] = Tanguay_ZF_120hpf_CFIN_legacy: (Legacy) Oregon State University Tanguay Lab 120 Hour Post-fertilization zebrafish Assay for Caudal Fin Malformation (AID 2283649)
Procedure, shortened: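 Dechorionated Tropical 5D wild-type embryos, one per well from 6 hpf, static exposure to 120 hpf at 28C in 0.64% DMSO. Caudal fin malformation scored by brightfield as present/absent; not scored in dead embryos.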

[9] = Tanguay_ZF_120hpf_PIG_legacy: (Legacy) Oregon State University Tanguay Lab 120 Hour Post-fertilization zebrafish Assay for Pigmentation Malformation (AID 2283650)
Procedure, shortened: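 Brightfield scoring of pigmentation malformation at 120 hpf, recorded as binary present/absent per larva. Exposure: dechorionated 5D wild-type embryos, one per well, static from 6 hpf at 28C, final DMSO 0.64% (vol/vol). Dead embryos not scored.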

[10] = Tanguay_ZF_120hpf_CIRC_legacy: (Legacy) Oregon State University Tanguay Lab 120 Hour Post-fertilization zebrafish Assay for Circulatory Malformation (AID 2283651)
Procedure, shortened: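 Binary circulatory malformation call at 120 hpf by brightfield imaging of zebrafish larvae; chorion removed at 4 hpf, static exposure from 6 hpf in sealed dark plates at 28C, final DMSO 0.64%; non-mortality endpoints skipped if embryo died.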

[11] = Tanguay_ZF_120hpf_SWIM_legacy: (Legacy) Oregon State University Tanguay Lab 120 Hour Post-fertilization zebrafish Assay for Swim Bladder Malformation (AID 2283654);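 note: swim bladder malformation in each larva scored yes or no under brightfield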
Procedure, shortened: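 Tropical 5D embryos dechorionated at 4 hpf; 1 embryo/well from 6 hpf; static, sealed, dark exposure at 28C until 120 hpf; final DMSO 0.64%; 5uM trimethyltin chloride positive control; swim bladder defect recorded yes/no; dead embryos not scored.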

[12] = Tanguay_ZF_120hpf_TRUN_legacy: (Legacy) Oregon State University Tanguay Lab 120 Hour Post-fertilization zebrafish Assay for Truncated Body (AID 2283655)
Procedure, shortened: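 Dechorionated Tropical 5D wild-type embryos placed singly from 6 hpf and statically exposed to 120 hpf at 28C, final DMSO 0.64%. Truncated body scored as present/absent by brightfield; not scored in dead embryos.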

[13] = Tanguay_ZF_120hpf_NC_legacy: (Legacy) Oregon State University Tanguay Lab 120 Hour Post-fertilization zebrafish Assay for Notochord and Tail Malformation (AID 2283656)
Procedure, shortened: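 Binary scoring of notochord distortion by brightfield microscopy; embryos dying were not scored. Wild-type Tropical 5D embryos, chorion removed, exposed singly and statically from 6 to 120 hpf, 28C, sealed, 0.64% DMSO.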

[14] = read-out: xenobiotic metabolism (CYP1A1), CYP1A1 (gene 1543); assay: CLD_CYP1A1_6hr: CellzDirect (CLD) Gene Expression Assay for xenobiotic metabolism (CYP1A1) at 6 hours (AID 2283661);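 note: potency for transcript induction above DMSO vehicle baseline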
Procedure, shortened: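 Read-out 6 h post-dose: qNPA chemiluminescent quantitation of transcript induction against 0.2% DMSO. Cells were cultured primary human hepatocytes from two separate donor preparations; phase-contrast morphology annotated apparent cytotoxicity.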

[15] = read-out: ABC Transporter (ABCB1), ABCB1 (gene 5243); assay: CLD_ABCB1_6hr: CellzDirect (CLD) Gene Expression Assay for ABC Transporter (ABCB1) at 6 hours (AID 2283659);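 note: hits raise ABCB1 transcript above the DMSO vehicle baseline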
Procedure, shortened: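 ABCB1 transcript measured by quantitative nuclease protection assay, chemiluminescent read-out, 6 h after dosing human hepatocyte cultures (0.2% DMSO vehicle, daily redosing). Activity fitted as increase over DMSO baseline; cytotoxicity flagged by phase-contrast morphology.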

[16] = read-out: Broad substrate specificity ATP-binding cassette transporter ABCG2 (Homo sapiens) (UniProt Q9UNQ0); assay: CLD_ABCG2_6hr: CellzDirect (CLD) Gene Expression Assay for ABC Transporter (ABCG2) at 6 hours (AID 2283660)
Procedure, shortened: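 ABCG2 mRNA induction measured by qNPA chemiluminescence in human primary hepatocyte cultures, 6 h post-dose. Chemicals tested at several concentrations against a 0.2% DMSO vehicle; positive-direction fit relative to DMSO.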

[17] = read-out: kallikrein-3 (KLK3), KLK3 (gene 354); assay: LTEA_HepaRG_KLK3: Life Technologies and Expression Analysis (LTEA) Assay for kallikrein-3 (KLK3) using HepaRG (AID 2283652; active = hit-call score of the fitted dose curve at least 0.9, where 1 is the maximum; inactive = score below 0.9); details: mRNA level, 48 h; actives raise or lower the signal
Procedure, shortened: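 KLK3 transcript levels were measured by TaqMan qRT-PCR with normalisation to three housekeeping genes. HepaRG cultures received chemicals for 48 h at up to 100 uM (half-log, 8 points, 0.5% DMSO vehicle), fitted in both directions against DMSO.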

[18] = read-out: solute carrier (SLC22A6), SLC22A6 (gene 9356); assay: LTEA_HepaRG_SLC22A6: Life Technologies and Expression Analysis (LTEA) Assay for solute carrier (SLC22A6) using HepaRG (AID 2283653; active = hit-call score of the fitted dose curve at least 0.9, where 1 is the maximum; inactive = score below 0.9); details: mRNA level, 48 h; actives raise or lower the signal
Procedure, shortened: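 Differentiated HepaRG cells exposed 48 h in serum-free induction medium to 8 half-log concentrations, top 100 uM, in 0.5% DMSO; SLC22A6 mRNA by Fluidigm qRT-PCR normalized to ACTB, GAPDH, POLR2A, fitted bidirectionally versus DMSO.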

[19] = read-out: solute carrier (SLC10A1), SLC10A1 (gene 6554); assay: LTEA_HepaRG_SLC10A1: Life Technologies and Expression Analysis (LTEA) Assay for solute carrier (SLC10A1) using HepaRG (AID 2283657; active = hit-call score of the fitted dose curve at least 0.9, where 1 is the maximum; inactive = score below 0.9); details: mRNA level, 48 h; actives raise or lower the signal
Procedure, shortened: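 HepaRG, 48 h exposure, 8-pt half-log curve from 100 uM in 0.5% DMSO, duplicates. Read-out: TaqMan qRT-PCR of SLC10A1 mRNA, normalized to three housekeeping genes. Gain/loss fit vs DMSO baseline.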

[20] = read-out: matrix metalloproteinase-1 (MMP1), MMP1 (gene 4312); assay: LTEA_HepaRG_MMP1: Life Technologies and Expression Analysis (LTEA) Assay for matrix metalloproteinase-1 (MMP1) using HepaRG (AID 2283658; active = hit-call score of the fitted dose curve at least 0.9, where 1 is the maximum; inactive = score below 0.9); details: mRNA level, 48 h; actives raise or lower the signal
Procedure, shortened: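 Differentiated human HepaRG cells, 48 h post-plating in serum-free induction medium, were exposed 48 h to eight half-log concentrations topping at 100 uM in 0.5% DMSO, duplicate. MMP1 mRNA measured by Fluidigm TaqMan qRT-PCR, normalized to ACTB, GAPDH, POLR2A; bidirectional fits versus DMSO.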

Measured: AC50

Broad substrate specificity ATP-binding cassette transporter ABCG2 (Homo sapiens), sequence (Q9UNQ0 whole entry, looked up): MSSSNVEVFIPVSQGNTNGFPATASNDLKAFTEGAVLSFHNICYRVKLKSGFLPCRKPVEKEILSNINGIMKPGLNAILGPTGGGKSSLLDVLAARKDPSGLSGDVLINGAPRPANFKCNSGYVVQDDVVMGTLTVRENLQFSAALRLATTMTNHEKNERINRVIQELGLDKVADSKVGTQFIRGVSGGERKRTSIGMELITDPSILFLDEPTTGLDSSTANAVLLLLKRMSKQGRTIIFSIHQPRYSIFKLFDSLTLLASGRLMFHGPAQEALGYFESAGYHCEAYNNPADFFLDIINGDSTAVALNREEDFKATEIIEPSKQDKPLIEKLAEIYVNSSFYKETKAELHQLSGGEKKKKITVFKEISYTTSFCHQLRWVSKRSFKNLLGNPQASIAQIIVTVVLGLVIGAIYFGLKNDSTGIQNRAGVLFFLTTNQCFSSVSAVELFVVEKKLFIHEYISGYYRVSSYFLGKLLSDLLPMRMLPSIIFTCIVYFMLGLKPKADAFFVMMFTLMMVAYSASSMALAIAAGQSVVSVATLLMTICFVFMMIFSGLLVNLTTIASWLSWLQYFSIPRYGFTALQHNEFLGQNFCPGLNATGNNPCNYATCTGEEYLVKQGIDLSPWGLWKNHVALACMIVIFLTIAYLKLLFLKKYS

CON(C)C(=O)Nc1ccc(Cl)c(Cl)c1
active: [14] 0.762 µM
inactive: [1] | [2] | [3] | [4] | [5] | [6] | [7] | [8] | [9] | [10] | [11] | [12] | [13]

O=C(O)c1nc(Cl)ccc1Cl
inactive: [1] | [2] | [3] | [4] | [5] | [6] | [7] | [8] | [9] | [10] | [11] | [12] | [13]

CCCCOC(=O)c1ccccc1C(=O)OCCCC
inactive: [1] | [2] | [3] | [4] | [5] | [6] | [7] | [8] | [9] | [10] | [11] | [12] | [13] | [15]

CCOc1cc(Oc2ccc(C(F)(F)F)cc2Cl)ccc1[N+](=O)[O-]
inactive: [1] | [2] | [4] | [6] | [7] | [8] | [11] | [12] | [13] | [15] | [16]

CC1COC(Cn2cncn2)(c2ccc(Oc3ccc(Cl)cc3)cc2Cl)O1 (stereo not given)
active: [2] 26.6 µM | [7] 3.69 µM
inactive: [1] | [3] | [4] | [6] | [10] | [11] | [13] | [15] | [16]

CC(C)Oc1cc(-n2nc(C(C)(C)C)oc2=O)c(Cl)cc1Cl
inactive: [1] | [5] | [7] | [8] | [10] | [11] | [12] | [13] | [16]

COP(=S)(OC)Oc1nc(Cl)c(Cl)cc1Cl
active: [2] 34 µM
inactive: [3] | [5] | [6] | [7] | [8] | [9] | [10] | [11] | [12] | [13] | [15] | [16]

C=CC1(C)OC(=O)N(c2cc(Cl)cc(Cl)c2)C1=O (stereo not given)
inactive: [1] | [2] | [3] | [4] | [5] | [6] | [8] | [9] | [10] | [17] | [18] | [11] | [12] | [13] | [20]
active: [19] 77.2 µM

CNC(=S)S
inactive: [1] | [2] | [3] | [4] | [5] | [6] | [7] | [8] | [9] | [12] | [13] | [16]

CCOP(=S)(OCC)SCn1c(=O)oc2cc(Cl)ccc21
inactive: [1] | [3] | [5] | [6] | [7] | [9] | [10] | [11] | [12] | [15]

COP(N)(=O)SC (stereo not given)
inactive: [1] | [3] | [4] | [5] | [6] | [8] | [9] | [10] | [11] | [12] | [16]

COc1nc(C)nc(NC(=O)NS(=O)(=O)c2ccccc2CCC(F)(F)F)n1
inactive: [15] | [16]

COc1nc(C)nc(NC(=O)NS(=O)(=O)c2ccccc2Cl)n1
inactive: [15] | [16]

COc1cnc(OC)n2nc(NS(=O)(=O)c3c(OCC(F)F)cccc3C(F)(F)F)nc12
active: [14] 0.121 µM
inactive: [1] | [2] | [3] | [4] | [6] | [7] | [8] | [9] | [10] | [11] | [12] | [13] | [15]

O=C(Nc1ccccc1)Nc1ccnc(Cl)c1
inactive: [2] | [3] | [5] | [6] | [8] | [9] | [10] | [11] | [13] | [16]
active: [4] 50.5 µM | [14] 12.3 µM

CCNc1nc(Cl)nc(NCC)n1
inactive: [1] | [2] | [3] | [4] | [5] | [6] | [7] | [8] | [10] | [11] | [12]
